Reference: PubChem BioAssay AID602229 (The Scripps Research Institute Molecular Screening Center, 2012)
Out of some 360,000 compounds screened, about 1,300 (0.36%) were called active. Only a selection was taken, and actives are over-represented in it overall. A number with no mark means an inactive call.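 How the source made its calls: active means inhibition above the mean of all tested compounds plus 3 SD (cut at about 70% in these data); inactive means the rest.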

These compounds were tested against Photoreceptor-specific nuclear receptor (Homo sapiens) (UniProt Q9Y5X4) (assay: NR2E3 agonists in two-hybrid cells, primary screen, cell-based, luminescence, CHO-S, Gal4-NCOR/VP16-NR2E3 (AID 602229;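 further: 0% = DMSO with NR2E3 transfected cells and 100% = cells lacking NR2E3 construct; higher means lower luciferase signal from less NR2E3 corepressor binding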)). Conditions: luciferase, at 3.98 µM, active compounds read high.
Chain of Photoreceptor-specific nuclear receptor (Homo sapiens) (Q9Y5X4 whole entry, looked up, the tested form may be a part): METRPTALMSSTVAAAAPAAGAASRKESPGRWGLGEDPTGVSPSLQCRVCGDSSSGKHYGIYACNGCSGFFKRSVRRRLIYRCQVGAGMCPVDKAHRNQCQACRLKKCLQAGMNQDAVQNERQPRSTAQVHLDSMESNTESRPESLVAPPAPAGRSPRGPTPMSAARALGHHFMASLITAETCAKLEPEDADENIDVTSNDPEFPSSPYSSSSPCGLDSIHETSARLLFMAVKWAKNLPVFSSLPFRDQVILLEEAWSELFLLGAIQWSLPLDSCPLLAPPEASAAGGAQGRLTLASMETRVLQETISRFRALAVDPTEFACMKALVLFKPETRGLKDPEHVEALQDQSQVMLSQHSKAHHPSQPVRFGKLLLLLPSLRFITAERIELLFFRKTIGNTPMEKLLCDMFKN

**Q.** With `N#Cc1cccc(CSc2nnc(CCCO)n2-c2ccccc2)c1` as the compound, how does the inhibition of corepressor binding read?
**A.** Its inhibition of corepressor binding is 1.83%.

**Q.** `O=C(CN1CCN(C(=O)c2ccco2)CC1)Nc1ccc(Cl)c(C(F)(F)F)c1` was tested. Which inhibition of corepressor binding did it give?
**A.** Its inhibition of corepressor binding is -9.37%.

**Q.** For `COc1cc(NC(=O)c2ccccc2NS(=O)(=O)c2ccc(Cl)s2)cc(OC)c1`, which inhibition of corepressor binding is on record?
**A.** Its inhibition of corepressor binding is 97.8% (active).

**Q.** With `CNS(=O)(=O)c1ccc2c(c1)[nH]c(=S)n2C` as the compound, how does the inhibition of corepressor binding read?
**A.** Its inhibition of corepressor binding is 10%.

**Q.** For `Cc1ccc(N(CCC(=O)O)S(=O)(=O)c2cccc(C(F)(F)F)c2)cc1`, which inhibition of corepressor binding is on record?
**A.** Its inhibition of corepressor binding is 4.8%.

**Q.** For `COc1ccccc1CNC(=O)CNC(=O)c1cn(-c2ccccc2OC)c(=O)c2ccccc12`, which inhibition of corepressor binding is on record?
**A.** Its inhibition of corepressor binding is 6.65%.

**Q.** `Cc1nc(-c2ccc(F)cc2)c(CC(=O)Nc2cc(S(=O)(=O)N3CCCCC3)ccc2C)s1` was tested. Which inhibition of corepressor binding did it give?
**A.** Its inhibition of corepressor binding is 82.8% (active).

**Q.** How did the inhibition of corepressor binding turn out when `CCOC(=O)N1CCN(C(=O)C2CCN(Cc3ccc(OC)cc3OC)CC2)CC1` was run?
**A.** Its inhibition of corepressor binding is 9.52%.

**Q.** Which inhibition of corepressor binding does the source give for `Cc1nc(CNS(=O)(=O)c2cc([N+](=O)[O-])ccc2C)cs1` here?
**A.** Its inhibition of corepressor binding is 6.54%.

**Q.** How did the inhibition of corepressor binding turn out when `Cc1ccc(C)c(NC(=O)COC(=O)c2nn(C)c(=O)c3ccccc23)c1` was run?
**A.** The inhibition of corepressor binding was 8.19%.

**Q.** Which inhibition of corepressor binding does the source give for `CCN1/C(=C\c2ccc3ccccc3[n+]2CC)Sc2cc(C)ccc21` here?
**A.** Its inhibition of corepressor binding is 89.4% (active).

**Q.** How did the inhibition of corepressor binding turn out when `O=C(Nc1nnc(-c2ccc(Cl)cc2)o1)c1ccccc1Br` was run?
**A.** Its inhibition of corepressor binding is -48%.

**Q.** Which inhibition of corepressor binding does the source give for `COc1cccc(CNC(=O)CCN2C(=S)NC(C)(C)CC2C)c1` (centres undefined) here?
**A.** Its inhibition of corepressor binding is 9.24%.

**Q.** Which inhibition of corepressor binding does the source give for `O=C(COc1ncnc2ccccc12)NC(=O)NCc1ccccc1` here?
**A.** The inhibition of corepressor binding was 9.2%.

**Q.** Which inhibition of corepressor binding does the source give for `CC1(C(=O)NS(=O)(=O)c2ccc(Cl)cc2)CCN1C(=O)CC1CCCC1` (centres undefined) here?
**A.** Its inhibition of corepressor binding is 9.74%.

**Q.** `COc1ccc(CNc2ncnc3ccccc23)cc1` was tested. Which inhibition of corepressor binding did it give?
**A.** Its inhibition of corepressor binding is 96.1% (active).

**Q.** `Cc1cc2ccccn2c1C(=O)c1cccc(S(=O)(=O)N2CCOCC2)c1` was tested. Which inhibition of corepressor binding did it give?
**A.** The inhibition of corepressor binding was 2.82%.

**Q.** With `COC(=O)c1ccc(NS(=O)(=O)c2cc3c4c(c2)C(C)C(=O)N4CCC3)cc1` (centres undefined) as the compound, how does the inhibition of corepressor binding read?
**A.** Its inhibition of corepressor binding is -17.2%.

**Q.** Which inhibition of corepressor binding does the source give for `COc1ccc(C(=O)NC2CC(C)(C)Cc3c2cnn3-c2ccccc2C)o1` (centres undefined) here?
**A.** The inhibition of corepressor binding was -34.2%.

**Q.** For `Cc1ccc(S(=O)(=O)N2CCN(Cc3cccc(C)c3O)CC2)cc1`, which inhibition of corepressor binding is on record?
**A.** The inhibition of corepressor binding was 4.5%.

**Q.** `Cc1ccc(S(=O)(=O)Nc2ccc3ncccc3c2)cc1` was tested. Which inhibition of corepressor binding did it give?
**A.** The inhibition of corepressor binding was 74.2% (active).

**Q.** Which inhibition of corepressor binding does the source give for `CCCC(=O)N1CCC1(C)C(=O)Nc1ccc(-n2cncn2)cc1` (centres undefined) here?
**A.** Its inhibition of corepressor binding is 1.35%.

**Q.** How did the inhibition of corepressor binding turn out when `CCNC(=O)CCc1nc(-c2ccc(C(C)(C)C)cc2)no1` was run?
**A.** The inhibition of corepressor binding was 75.3% (active).

**Q.** `CC(C)c1ccc(NC(=O)[C@@H](NC(=O)N2CC(=O)Nc3ccccc32)C(C)C)cc1` was tested. Which inhibition of corepressor binding did it give?
**A.** The inhibition of corepressor binding was -32.4%.

**Q.** `O=S(=O)(c1ccc(F)cc1)N1CCN=C1SCc1cccc(F)c1` was tested. Which inhibition of corepressor binding did it give?
**A.** The inhibition of corepressor binding was 3.65%.

**Q.** With `Cc1ccc(C)c(S(=O)(=O)N2CCN(c3ncnc4sccc34)CC2)c1` as the compound, how does the inhibition of corepressor binding read?
**A.** The inhibition of corepressor binding was 85.8% (active).

**Q.** Which inhibition of corepressor binding does the source give for `COc1ccc(N(C)S(=O)(=O)c2ccc3c(c2)CC(C)N3C(=O)C2CC2)c(OC)c1` (centres undefined) here?
**A.** The inhibition of corepressor binding was -11.9%.

**Q.** For `O=S(=O)(Nc1ccc(-c2ccc(N3CCOCC3)nn2)cc1)c1cc(Cl)ccc1Cl`, which inhibition of corepressor binding is on record?
**A.** Its inhibition of corepressor binding is -41.5%.

**Q.** With `O=C(NNS(=O)(=O)Cc1ccccc1)c1ccc([N+](=O)[O-])cc1` as the compound, how does the inhibition of corepressor binding read?
**A.** The inhibition of corepressor binding was 0.72%.
